Shown are actives, neighbours in structure and some others; about 2.1% of the full set was active somewhere.
NFkB transloc inh: blocks IL-1B driven NFkB nuclear translocation in HUVEC cells; HUVEC IL-1B NFkB p65 nuclear translocation imaging; inhibition, % at 2 µM; hit rate 0.43% among 94,000;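 active means inhibition above about 30% together with a positive call from visual inspection of the well image, limit read from the data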;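 further: nuclear over cytoplasmic p65 intensity ratio measured by imaging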
NFkB transloc pot: enhances IL-1B driven NFkB nuclear translocation. HUVEC IL-1B NFkB p65 nuclear translocation imaging. activation, % at 2 µM. hit rate 0.3% among 94,000. AID 819;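 active means activation above 40%, about the mean plus 3 SD, also judged a hit on visual image review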;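 further: percent activation is computed from the nuclear over cytoplasmic p65 intensity ratio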
TNAP act mid DEA: human TNAP activation, intermediate phosphate acceptor. P05186. purified TNAP, CDP-star luminescence, 100 mM DEA, 30 min; hits give high values; scale: 0 levamisole-inhibited, 1 vehicle-only enzyme. activation factor at 20 µM. 64,000 tested, under 10 active. AID 813;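 active means activation factor of at least 2 at 20 µM, relative to controls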
PLAP activator: activates human placental alkaline phosphatase; P05187; purified PLAP enzyme, luminescent substrate read-out; hits give high values; activation fold at 20 µM; hit rate 1.2% among 96,000; AID 696; in the data active means activation fold above about 2
Target sequence (P05187 whole entry, looked up): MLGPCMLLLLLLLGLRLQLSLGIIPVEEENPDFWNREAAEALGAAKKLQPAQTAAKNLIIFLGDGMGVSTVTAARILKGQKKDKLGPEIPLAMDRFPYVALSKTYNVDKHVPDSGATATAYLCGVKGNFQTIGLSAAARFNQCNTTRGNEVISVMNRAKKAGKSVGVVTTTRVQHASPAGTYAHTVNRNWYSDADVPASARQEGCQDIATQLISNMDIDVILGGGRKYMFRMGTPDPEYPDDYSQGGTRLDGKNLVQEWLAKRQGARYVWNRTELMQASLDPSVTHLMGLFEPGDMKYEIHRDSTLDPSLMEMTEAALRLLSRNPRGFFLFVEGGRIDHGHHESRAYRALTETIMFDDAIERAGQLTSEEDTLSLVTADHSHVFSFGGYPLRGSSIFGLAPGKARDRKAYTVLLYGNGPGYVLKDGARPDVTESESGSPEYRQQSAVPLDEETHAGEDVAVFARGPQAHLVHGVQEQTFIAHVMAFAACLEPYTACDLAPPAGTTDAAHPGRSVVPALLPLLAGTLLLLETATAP
HUVEC tox IL1B: HUVEC cytotoxicity counter-screen, IL-1B stimulated | HUVEC cell count loss, Hoechst imaging | cell count reduction, % at 2 µM | hit rate 0.41% among 94,000 | AID 845;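 active means cell count reduction more than 3 SD above the screen-wide mean, cut at about 70% in these data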
Large screens that a line does not name were inactive.

COc1ccc(S(=O)(=O)N2Cc3ccccc3CC2C(=O)Nc2nccs2)cc1 (configuration not stated)	none (no result: TNAP act mid DEA)
COC(=O)c1ccc(C2c3c(n[nH]c3C)C(=O)N2c2ccc(C)cc2)cc1 (configuration not stated)	PLAP activator 2.3
CCC(CO)n1c(SCc2cc(=O)oc3cc(C)ccc23)nc2ccccc2c1=O (configuration not stated)	PLAP activator 2.7 (no result: TNAP act mid DEA)
CCc1nnc(NC(=O)CN2CCN(c3nc(-c4ccccc4)cs3)CC2)s1	PLAP activator 2.1
COc1ccc(OCCSc2ncnc3nc[nH]c23)cc1	PLAP activator 2
Nc1nc(C2CCCN2S(=O)(=O)c2ccc(Cl)cc2)cs1 (configuration not stated)	none
COc1cc2cc3c(N)c(C(=O)Nc4sc(C)c(C)c4C#N)sc3nc2cc1OC	none (no result: TNAP act mid DEA)
Cc1ccc(-n2c(O)c(C=NC3CCS(=O)(=O)C3)c3ccccc3c2=O)cc1C (configuration not stated)	NFkB transloc pot 42.6 (no result: TNAP act mid DEA)
CCN(CC)S(=O)(=O)c1ccc(NC(=O)CC(NC(C)=O)c2ccccc2)cc1 (configuration not stated)	none (no result: TNAP act mid DEA)
O=C(NCC1CCCO1)C1CC(c2ccccc2Cl)=NO1 (configuration not stated)	none (no result: TNAP act mid DEA)
CCCCNCC(=O)Nc1sc(C)c(C)c1C(=O)OCC	none (no result: TNAP act mid DEA, PLAP activator)
C=CCNC(=S)NNC(=O)CCC(O)CCCCC (configuration not stated)	PLAP activator 2.4 (no result: TNAP act mid DEA)
COc1ccc(C2CC(=O)C=C(NCCC(C)C)C2)cc1 (configuration not stated)	NFkB transloc pot 51.7 (no result: TNAP act mid DEA, PLAP activator)
COc1ccc(Oc2cn[nH]c2-c2ccc(O)cc2O)cc1	PLAP activator 2.2
Oc1ccc(CN2CCc3ccccc3C2)c2cccnc12	PLAP activator 2.1 (no result: TNAP act mid DEA)
CCOc1ccc(NC(=O)CNC(=O)c2cn(-c3ccccc3OC)c(=O)c3ccccc23)cc1	PLAP activator 2 (no result: TNAP act mid DEA)
COc1ccccc1NC(=O)C(=O)NNC(=O)c1ccco1	PLAP activator 2.2 (no result: TNAP act mid DEA)
Cc1cc(Cl)c(S(=O)(=O)NC(C(=O)O)C(C)C)cc1OCC(=O)NC1CCCCC1 (configuration not stated)	PLAP activator 2 (no result: TNAP act mid DEA)
COc1ccc(C2CC(c3cccs3)=NN2S(=O)(=O)c2ccc(C)cc2)cc1 (configuration not stated)	none (no result: TNAP act mid DEA, PLAP activator)
O=C(Oc1ccc(F)cc1C(=O)/C=C/c1cccs1)c1cccc([N+](=O)[O-])c1	NFkB transloc inh 31 (no result: TNAP act mid DEA)
O=C(C(Cc1ccccc1)N1C(=O)c2ccccc2C1=O)N1CCc2ccccc21 (configuration not stated)	none (no result: TNAP act mid DEA, PLAP activator)
CCn1c2ccccc2c2cc(NS(=O)(=O)c3ccccc3C)ccc21	none (no result: TNAP act mid DEA)
O=C(c1ccc(Cl)cc1)c1cn[nH]c1-c1ccccc1O	none (no result: TNAP act mid DEA, PLAP activator)
Cc1ccccc1CN(c1ccc(C(=O)Nc2ccccc2C(=O)NCc2ccco2)cc1)S(C)(=O)=O	none (no result: TNAP act mid DEA)
N#Cc1c(SCC(=O)Nc2nccs2)nc2c(c1-c1ccco1)CCCC2	none
Nc1nc(C(=O)N2CCOCC2)nn1S(=O)(=O)c1ccc(Cl)cc1	HUVEC tox IL1B 92
COc1ccccc1NC(=O)CCN1CCCCCC1	none
C/C(N)=C(/C#N)C(=O)COC(=O)c1ccncc1	PLAP activator 2.3
Cc1ccc2[nH]c3c(N4CCCCCC4)ncnc3c2c1	none
COc1ccc(-n2c(Cc3cccn3C)nnc2SCC(=O)Nc2ccc(C(C)=O)cc2)cc1	none
COC(=O)C(/C=N/OCc1ccc([N+](=O)[O-])cc1)NC(=O)c1ccccc1 (configuration not stated)	NFkB transloc pot 44 (no result: TNAP act mid DEA)
C=CCN(CC=C)CC(=O)Nc1ccc(S(N)(=O)=O)cc1	NFkB transloc inh 42 (no result: TNAP act mid DEA, PLAP activator)
CCN(c1ccc(C)c(C)c1)S(=O)(=O)c1ccc2c(c1)CCN2C(=O)CCC(=O)O	NFkB transloc pot 54 (no result: TNAP act mid DEA)
CCN(CCC(=O)Nc1ccc(Br)c(C)c1)Cc1ccccc1	NFkB transloc inh 50 (no result: TNAP act mid DEA)
COc1ccccc1NC(=O)CCN1CCN(Cc2ccccc2)CC1	PLAP activator 2 (no result: TNAP act mid DEA)
COc1ccc2nc(SCC(=O)N3CCN(c4ccccc4F)CC3)c(C#N)cc2c1	NFkB transloc inh 46 (no result: TNAP act mid DEA, PLAP activator)
CC(=O)c1cc2c(cc1NC(=O)C1CC1)OCO2	none (no result: TNAP act mid DEA, PLAP activator)
Oc1ccc(CN2CCCCC2)c2cccnc12	none (no result: TNAP act mid DEA, PLAP activator)
Cc1cc2ccccc2n1CCNC(=O)C1CC1	none (no result: NFkB transloc inh, NFkB transloc pot, PLAP activator, HUVEC tox IL1B)
COC(=O)C1=CN(CCCN2CCCC2=O)C=C(C(=O)OC)C1c1ccccc1C(F)(F)F	PLAP activator 2.1
CC12CCC(C(=O)N3CCc4ccccc43)(CC1=O)C2(C)C (configuration not stated)	none
Cc1ccc2[nH]c3c(N4CCN(Cc5ccccc5)CC4)ncnc3c2c1	PLAP activator 2 (no result: NFkB transloc inh, NFkB transloc pot, HUVEC tox IL1B)
CC(C)(C)c1ccc(-c2cc(C(=O)NNC(=O)Nc3ccccc3)c3ccccc3n2)cc1	PLAP activator 2.1 (no result: TNAP act mid DEA)
Cc1ccccc1CN(c1ccc(C(=O)Nc2ccccc2C(=O)N2CCCC2)cc1)S(C)(=O)=O	PLAP activator 2 (no result: TNAP act mid DEA)
CCOc1ccc(C(=O)OCCN(C)C)cc1	NFkB transloc pot 58 (no result: TNAP act mid DEA)
COc1cccc(C(=O)NC(Cc2ccccc2)c2ccc3c(c2)OCCCO3)c1 (configuration not stated)	none (no result: TNAP act mid DEA)
COc1ccc(OC(C)C(=O)NCc2cccnc2)cc1 (configuration not stated)	HUVEC tox IL1B 93
COc1ccccc1NC(=O)Nn1cnnc1	none (no result: NFkB transloc inh, NFkB transloc pot, HUVEC tox IL1B)
CN1CCN(CCCNC(=O)Cn2nc(-c3ccccc3)ccc2=O)CC1	none (no result: NFkB transloc inh, NFkB transloc pot, HUVEC tox IL1B)
Cc1ccc(NC(=O)Cc2nnc(SCC(=O)c3ccc(Br)cc3)n2C)cc1	none (no result: TNAP act mid DEA)
CCc1nnc(NC(=O)C(C)Sc2ccccc2)s1 (configuration not stated)	none
COc1ccc(C2C(C(C)=O)=C(C)N=c3s/c(=C\c4ccc5c(c4)OCO5)c(=O)n32)c(OC)c1 (configuration not stated)	HUVEC tox IL1B 94 (no result: PLAP activator)
COc1ccccc1CNC(=O)COC(=O)c1n[nH]c2ccccc12	PLAP activator 2.3 (no result: TNAP act mid DEA)
O=C(CCN(CCO)Cc1ccccc1)Nc1ccc(Br)cc1	none
CCN(CC)C(=O)c1sc(NC(=O)c2ccc(C)c([N+](=O)[O-])c2)c(C#N)c1C	none (no result: TNAP act mid DEA)
CCc1ccc(-n2c(O)cnc2Nc2nc(C)cc(C)n2)cc1	PLAP activator 2.7
Cc1ccc(NC2c3ccccc3C(=O)N2CCN2CCOCC2)cc1 (configuration not stated)	none (no result: TNAP act mid DEA)
CC(C)OC(=O)c1nnn(-c2nonc2N)c1CN1CCCCCC1	none
COc1ccc(OC)c(C(=O)CSc2nc3cccnc3n2C)c1	none
COC(=O)C(O)(CC(=O)Nc1cc(Cl)ccc1Cl)C(F)(F)F (configuration not stated)	none (no result: TNAP act mid DEA, PLAP activator)
COc1ccc(C2CC(c3cccs3)=Nc3ccccc3S2)cc1 (configuration not stated)	NFkB transloc pot 43 (no result: TNAP act mid DEA, PLAP activator)
COC(=O)c1cc(OC)c(OC)cc1NC(=O)c1ccc(C)o1	PLAP activator 2.2 (no result: TNAP act mid DEA)
NNc1nc(Nc2ccccc2)nc(N2CCCCC2)n1	none (no result: TNAP act mid DEA)
COC(=O)C(NC(=O)c1ccco1)(Nc1ccc(Br)cn1)C(F)(F)F (configuration not stated)	none
COc1ccc(NC(=S)N2C3CCC2CC(NC(=O)NC24CC5CC(CC(C5)C2)C4)C3)c(OC)c1 (configuration not stated)	PLAP activator 2.5 (no result: TNAP act mid DEA)
CCC(C)n1c(SCC(=O)Nc2cc(C)on2)nc2ccccc2c1=O (configuration not stated)	none (no result: TNAP act mid DEA)
CCCc1oc(C(=O)O)cc1CN1CCOCC1	NFkB transloc inh 32 (no result: TNAP act mid DEA)
Clc1cccc(/C=N\Nc2nccs2)c1	PLAP activator 2.1 (no result: TNAP act mid DEA)

High-throughput results from PubChem.
